Bioassay records (PubChem BioAssay)
RORg inh: ROR gamma (mouse) transcription inhibition; Drosophila S2 Gal4-RORgamma UAS-luciferase reporter, 20 h; P51450; Potency, µM (doses to about 53.6 µM), for the others: top-dose activity change, negative = inhibition, most hits filed as inhibitors; AID 2551; actives 5.4% (n = 310,000); further: potency means the concentration at half of the fitted maximal effect; nearly all actives have a fitted effect of over 60% in size
Target sequence (P51450 whole entry, looked up, the tested form may be a part): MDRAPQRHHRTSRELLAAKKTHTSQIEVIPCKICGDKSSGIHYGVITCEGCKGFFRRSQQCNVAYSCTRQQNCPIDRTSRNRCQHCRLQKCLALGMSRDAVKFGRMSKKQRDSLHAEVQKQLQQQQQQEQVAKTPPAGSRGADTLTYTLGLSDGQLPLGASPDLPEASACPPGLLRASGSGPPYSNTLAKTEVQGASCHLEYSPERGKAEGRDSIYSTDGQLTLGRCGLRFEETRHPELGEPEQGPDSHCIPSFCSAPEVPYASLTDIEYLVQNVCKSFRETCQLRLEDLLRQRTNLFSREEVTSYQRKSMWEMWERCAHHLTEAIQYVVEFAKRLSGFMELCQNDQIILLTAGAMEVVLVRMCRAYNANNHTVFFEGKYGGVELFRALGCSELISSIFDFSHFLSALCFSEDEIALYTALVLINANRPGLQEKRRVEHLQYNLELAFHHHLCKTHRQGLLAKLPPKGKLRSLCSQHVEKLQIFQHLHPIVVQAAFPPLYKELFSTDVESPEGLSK
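Using a luciferase readout, inhibitors were identified by reduced reporter activity in Drosophila cells coexpressing a copper-inducible Gal4–ROR gamma fusion and UAS-driven Photinus luciferase, incubated 20 hr after 700 uM copper sulfate.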
IL-1B inflam inh: inflammasome signaling inhibition, IL-1 beta readout. THP-1 LPS/ATP IL-1B secretion, AlphaLISA, 16 h; stronger effect = lower value. activity change, % at 57.5 µM. actives 4.7% (n = 360,000). AID 743279; in the data active means activity change below about -50%; inconclusive means mostly about -30% to -49%
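Secreted IL-1B measured by AlphaLISA bead assay after 16 h compound exposure of THP-1 cells; compounds (final up to 57.5 uM) added 1 h before LPS (250 ng/mL) and ATP (1.25 mM) stimulation; lower signal means less secretion.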
TDP1 cell CPT: DT40-hTDP1 cell growth loss with CPT; chicken DT40 Tdp1-/-;hTDP1 cells + 20 nM CPT, ATP luminescence, 48 h; Potency, µM (top dose mostly 46.2 µM), inactives show at the highest dose activity change, negative = growth inhibition, actives largely listed as inhibitors; actives 12% (n = 420,000); further: potency means the concentration at half of the fitted maximal effect; nearly all actives have a fitted effect of over 55% in size
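Cell growth measured by CellTiter-Glo luminescence after a minimum 48 h, 37 C compound exposure with 20 nM CPT in Tdp1-knockout DT40 cells stably expressing hTDP1, seeded 400/well; qHTS titration format.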
DT40 TDP1 no CPT: qHTS for Inhibitors of human tyrosyl-DNA phosphodiesterase 1 (TDP1): qHTS in cells in absence of CPT. DT40 Tdp1-/- hTDP1 cells, no CPT, ATP luminescence, 48 h. Potency, µM (series often up to 46.2 µM), for the others: at the top dose activity change, negative = growth inhibition, actives largely listed as inhibitors. actives 15% (n = 420,000). AID 686978, 2013; further: potency means the concentration at half of the fitted maximal effect; nearly all actives have a fitted effect of over 55% in size
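Compound effects on proliferation are scored in DT40 Tdp1-/-;hTDP1 cells in the absence of CPT. ATP levels (CellTiter-Glo luminescence) are recorded after a ≥48 hr, 37 °C incubation.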
LDHA block: blocks human lactate dehydrogenase A; P00338; actives 0.15% (n = 480,000); purified LDHA, NADH/diaphorase-resazurin fluorescence; stronger effect = lower value; activity change, % (values are at about 110 or 230 µM); in the data active means activity change below about -30%; inconclusive means mostly about -25% to -30%;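 further: plate controls were DMSO wells for no effect and wells without enzyme for full effect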
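Human LDH5 (2 nM) was incubated with 0.06 mM NADH and 0.2 mM pyruvate for 5 min at room temperature in Tris pH 7.4. Remaining NADH was coupled through diaphorase/resazurin, and resorufin fluorescence was read at 0 and 20 min.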
VP16 counter: counter-screen for ROR gamma inhibitors: Gal4-VP16 reporter; Drosophila S2 Gal4-VP16 UAS-luciferase, luminescence, 20 h; Potency, µM (series often up to 53.6 µM), for inactives: at the top dose activity, negative = inhibition, hits mostly inhibitors; actives 3.5% (n = 310,000);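 further: Gal4-VP16 expression switched on by copper sulfate through the metallothionein promoter; potency means the concentration at half of the fitted maximal effect; nearly all actives have a fitted effect of over 50% in size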
* marks the source's active call; other numbers are inactive results. Hits are enriched below; roughly 18% of the tested compounds scored in any of these assays. Unless noted, the call rests on the fitted dose curve; in most records, active means well fitted curve in the direction sought with a large enough effect; inconclusive means small, poorly fitted or top-dose-only effect, or another doubt; inactive means no such curve, though single readings can be large; an effect the other way counts as inactive or inconclusive. Unless noted, on the % scale 0 is the no-effect control and ±100 the full control effect.

Results for CC1CCN(C(=O)c2ccc(SCc3ccccc3F)c([N+](=O)[O-])c2)CC1 ?
RORg inh: 19%; IL-1B inflam inh: -60*; TDP1 cell CPT: -11%; DT40 TDP1 no CPT: inconclusive; LDHA block: -9; VP16 counter: -1%

What do the screens show for `CCCN1CNc2c(c(=O)[nH]c(=S)n2CCc2cccc(C)c2C)C1`?
TDP1 cell CPT: inconclusive; DT40 TDP1 no CPT: 13µM*; LDHA block: 2

What do the screens show for `COc1ccc(CNC(=O)Cc2ccc(NC(=O)N3CCCCc4ccccc43)cc2)cc1`?
TDP1 cell CPT: inconclusive; DT40 TDP1 no CPT: 23µM*; LDHA block: -5

What do the screens show for `COC(=O)c1ccc(NC(=O)Nc2ccc(OC)cc2)cc1`?
RORg inh: 12%; IL-1B inflam inh: inconclusive; TDP1 cell CPT: inconclusive; DT40 TDP1 no CPT: inconclusive; LDHA block: -8; VP16 counter: 4%

Results for CCc1ccc(-c2nc(C)c(C(=O)Nc3ccc4[nH]c(=O)[nH]c4c3)s2)cc1 ?
LDHA block: 3

How did CCc1c(C)sc(NC(=S)N2CCN(CC)CC2)c1C(=O)OC do in these assays?
RORg inh: -6%; IL-1B inflam inh: -56*; TDP1 cell CPT: inconclusive; DT40 TDP1 no CPT: inconclusive; LDHA block: -5; VP16 counter: -14%

What do the screens show for `CCOC(=O)/C(=C\c1cccc(O)c1)c1nc2sc(C)c(C)c2c(=O)[nH]1`?
RORg inh: 39%; IL-1B inflam inh: -102*; TDP1 cell CPT: 9.2µM*; DT40 TDP1 no CPT: 23µM*; LDHA block: 4; VP16 counter: 2%

What do the screens show for `COc1cccc(N2CCN(C(C(=O)O)c3c[nH]c4cc(NC(=O)CCC(=O)O)ccc34)CC2)c1` (stereo unspecified)?
LDHA block: 1

How did CN(Cc1ccccc1)C(=O)c1[nH]cnc1C(=O)NCC(=O)OCc1ccccc1 do in these assays?
RORg inh: 11µM*; IL-1B inflam inh: 2; TDP1 cell CPT: -8%; DT40 TDP1 no CPT: -20%; LDHA block: -5; VP16 counter: -30%

Results for COc1ccc2c(c1)-c1nc(NC(=O)c3cc(Cl)ccc3OC)sc1CC2 ?
TDP1 cell CPT: 8.2µM*; DT40 TDP1 no CPT: inconclusive; LDHA block: -5

Results for Cc1cccc2sc(N(CCCN(C)C)C(=O)c3cc4ccccc4oc3=O)nc12 ?
RORg inh: -27%; IL-1B inflam inh: 0; TDP1 cell CPT: 23µM*; DT40 TDP1 no CPT: inconclusive; LDHA block: -5; VP16 counter: -3%

Results for Cc1nc(NC(=O)Cn2ccc(=O)n(C)c2=O)sc1C ?
LDHA block: -4

How did COc1ccc(-c2nc(CS(=O)CC(=O)NCC(OC)OC)c(C)o2)cc1OC (stereo unspecified) do in these assays?
LDHA block: 7

What do the screens show for `c1ccc(CN2CCN(c3ncnc4scc(-c5ccccc5)c34)CC2)cc1`?
LDHA block: -1

Results for COc1ccc(-c2nc3cc(C)ccn3c2NC(=O)c2c(F)cccc2Cl)cc1 ?
RORg inh: -3%; IL-1B inflam inh: 8; TDP1 cell CPT: -19%; DT40 TDP1 no CPT: -18%; LDHA block: -8; VP16 counter: 1%

How did CCN1C(=NCCN2CCOCC2)N[C@@H](c2ccccc2)C(C(=O)OC)=C1C do in these assays?
RORg inh: -38%; IL-1B inflam inh: -4; TDP1 cell CPT: -8%; DT40 TDP1 no CPT: -9%; LDHA block: -7; VP16 counter: 5%

Results for COCCCNC(=S)Nc1cccc(SC)c1 ?
RORg inh: 1.6µM*; IL-1B inflam inh: 25; TDP1 cell CPT: 2%; DT40 TDP1 no CPT: 0%; LDHA block: -9; VP16 counter: 11µM*

How did CC(=O)c1ccc(OCc2cc(C(=O)NC(C)c3cnn(C)c3)no2)cc1 (stereo unspecified) do in these assays?
RORg inh: 36%; IL-1B inflam inh: 9; TDP1 cell CPT: -29%; DT40 TDP1 no CPT: -5%; LDHA block: -2; VP16 counter: inconclusive

What do the screens show for `CN1/C(=C\P(=O)(N(C)C)N(C)C)C(C)(C)c2ccccc21`?
RORg inh: -39%; IL-1B inflam inh: -11; TDP1 cell CPT: 5.8µM*; DT40 TDP1 no CPT: 3.7µM*; LDHA block: 3; VP16 counter: 7.9µM*

How did Cc1ccc(NC(=O)CSc2nn(-c3ccccc3)c(=S)s2)cc1S(=O)(=O)N(C)C do in these assays?
RORg inh: inconclusive; IL-1B inflam inh: -1; TDP1 cell CPT: 5.2µM*; DT40 TDP1 no CPT: 5.2µM*; LDHA block: 1; VP16 counter: 14µM*

What do the screens show for `O=C(Nc1cnn(Cc2ccc(Cl)cc2)c1)c1cccs1`?
RORg inh: inconclusive; IL-1B inflam inh: -27; TDP1 cell CPT: 12µM*; DT40 TDP1 no CPT: 8.2µM*; LDHA block: -2; VP16 counter: -8%

Results for Cc1oc(-c2cccs2)nc1CC(=O)N(Cc1ccc2c(c1)OCO2)C1CCCC1 ?
LDHA block: 7

How did Cc1ccc(CN2C(=O)c3ccccc3Sc3ccc(C(=O)NCCN4CCOCC4)cc32)cc1 do in these assays?
RORg inh: 22%; IL-1B inflam inh: -16; TDP1 cell CPT: inconclusive; DT40 TDP1 no CPT: inconclusive; LDHA block: -1; VP16 counter: 2%

What do the screens show for `CCC(C)C(NC(=O)C1CCC(C)CC1)C(=O)Nc1cc(OC)ccc1OC` (stereo unspecified)?
RORg inh: -13%; IL-1B inflam inh: 1; TDP1 cell CPT: inconclusive; DT40 TDP1 no CPT: 18µM*; LDHA block: 6; VP16 counter: -8%

How did CCn1c2ccccc2c2cc(/C=C3\C=Cc4ccccc43)ccc21 do in these assays?
TDP1 cell CPT: -20%; DT40 TDP1 no CPT: inconclusive; LDHA block: -4
